Only some compounds are listed: those with a hit (about 2.3% of all), similar ones and a draw of the others.
SENP8 block-1 = SENP8 protease inhibitors, primary screen, biochemical, luminescence. Sentrin-specific protease 8 (Homo sapiens), Q96LD8. inhibition, % at 10 µM. purified SENP8, Z-RLRGG-aminoluciferin cleavage. AID 2540, 2010. 1.2% of 330,000 active; in the data active means inhibition above about 50%
SENP7 inh = SENP7 protease inhibitors, primary screen, biochemical, luminescence, uHTS; inhibition, % at 5 µM; recombinant SENP7, Z-RLRGG-aminoluciferin luminescence, 40 min; 1.5% of 330,000 active; Sentrin-specific protease 7 (Homo sapiens), Q9BQF6;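 active means inhibition above about 50% at the single test dose, limit read from the data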;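 further: plate controls were DMSO with enzyme for no effect and no enzyme buffer wells for full effect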
LGR2 inh = inhibitors of bursicon-induced LGR2 CRE-luciferase signal, primary screen, cell-based, HEK293, CRE-luciferase reporter, bursicon stimulation; Drosophila bursicon receptor LGR2 (rickets); bursicon-stimulated, 4 h; inhibition, % at 9.99 µM; 0.35% of 380,000 active; AID 720647, 2013;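 active means drop in luminescence signal, shown as inhibition above about 50% in the replicate tests, limit read from the data, passing the limit was not always enough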;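 further: agonist challenge used bursicon conditioned medium at about half maximal strength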
SENP6 inh = SENP6 protease inhibitors, primary screen, biochemical, luminescence, uHTS; 1.8% of 330,000 active; Recombinant SENP6 catalytic domain, aminoluciferin luminescence; Sentrin-specific protease 6 (Homo sapiens), Q9GZR1; inhibition, % at 10 µM;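 active means inhibition above about 50% at the single tested dose, limit read from the data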;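 further: plate controls were DMSO wells with enzyme for no effect and DMSO wells lacking enzyme for full effect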
Target sequence (Q9GZR1 628-1112 limits assumed): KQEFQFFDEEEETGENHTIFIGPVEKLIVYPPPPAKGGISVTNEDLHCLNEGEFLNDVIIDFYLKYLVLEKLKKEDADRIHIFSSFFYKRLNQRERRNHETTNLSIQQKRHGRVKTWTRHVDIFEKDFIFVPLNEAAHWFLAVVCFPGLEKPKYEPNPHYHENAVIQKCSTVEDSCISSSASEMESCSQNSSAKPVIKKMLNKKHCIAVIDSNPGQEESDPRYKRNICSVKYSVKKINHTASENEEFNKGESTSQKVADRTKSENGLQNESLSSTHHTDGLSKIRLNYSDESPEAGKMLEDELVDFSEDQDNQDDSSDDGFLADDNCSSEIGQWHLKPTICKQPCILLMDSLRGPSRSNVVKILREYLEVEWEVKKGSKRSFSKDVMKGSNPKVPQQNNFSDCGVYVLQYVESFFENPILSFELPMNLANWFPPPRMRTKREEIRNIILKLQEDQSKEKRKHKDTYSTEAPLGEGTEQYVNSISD
SENP8 block-2 = human SENP8 protease inhibitors, primary screen, biochemical, fluorescence, Nedd8 protein substrate, uHTS | Sentrin-specific protease 8 (Homo sapiens), Q96LD8 | recombinant SENP8 | inhibition, % at 20 µM | 0.64% of 360,000 active | AID 602440, 2012; in the data active means inhibition mostly above about 40%, no sharp cut-off; inactive means mostly below about 27%
HSP90 inh = HSP90 inhibitors, primary screen, cell lysate, luminescence; AID 1789, 2009; Rabbit reticulocyte lysate, luciferase refolding luminescence, 3 h; inhibition, % at 5.6 µM; 0.91% of 290,000 active;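 active means inhibition above the screen-wide mean plus 3 SD, computed separately per campaign, cut at about 16% in these data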;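 further: 0% = DMSO wells and 100% = 60 µM geldanamycin wells; inhibitors lower the luminescence because luciferase stays unfolded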
SENP8 inh conf = human SENP8 protease inhibitors, confirmation, biochemical, Nedd8 protein substrate, single concentration; shares compounds with SENP8 block-2; purified SENP8, Nedd8-AMC/pro-Nedd8 cleavage fluorescence, 30 min; inhibition, % at 25 µM; 15% of 1,400 active; AID 624319, 2012; in the data active means inhibition mostly above about 39%, no sharp cut-off; inactive means mostly below about 34%
Numbers without * were called inactive; nt = no result shown; ! = not confirmed by another sample.

SMILES	SENP8 block-1	SENP7 inh	LGR2 inh	SENP6 inh	SENP8 block-2	HSP90 inh	SENP8 inh conf
CCc1nc2c(OCC=C(C)C)cccn2c1N(C)C(=O)c1ccc(OC)cc1	nt	nt	0	nt	43*	nt	-2
COCCN1Cc2cccc(C(=O)NCc3cccs3)c2C1=O	-2	-6	-3	-4	42*	0	6
COc1ccc(NC(=O)N(C)C[C@@H]2Oc3ccc(NC(=O)Nc4ccc(F)cc4)cc3CC(=O)N([C@@H](C)CO)C[C@H]2C)cc1	nt	nt	3	nt	nt	nt	nt
COc1cccc(NC(=S)NN=C2CCC(C(C)(C)C)CC2)c1 (stereo not drawn)	-4	-10	0	7	47*	2	10
COc1ccc2c(c1OC)C(=O)OC2N1C(=O)CC[C@H]1C(=O)Nc1ccc2c(c1)OCO2 (stereo partly drawn)	2	-7	nt	-4	44*	-4	-3
CN(C)c1cc(Nc2cccc(O)c2)c([N+](=O)[O-])c2nonc12	4	-4	0	-2	45*	1	36
CCCn1c2ccc(F)cc2c2nnc(NN)nc21	0	-3	-21	9	70*	-7	17
NS(=O)(=O)c1ccc(N/N=C/c2cn(-c3ccccc3)nc2-c2ccccc2)c([N+](=O)[O-])c1	2	-3	-21	15	54*	-4	6
C=CCn1c(C)cc(C(=O)CSc2nc3ccccc3c(=O)[nH]2)c1C	-1	-2	nt	-22	23	1	nt
Cc1cccc(N(C)C(=O)c2cc(S(=O)(=O)N3CCc4ccccc43)cn2C)c1	-4	-3	8	-4	46*	-2	-9
Cc1ccc(N/C(N)=N/c2nc3c(c(=O)[nH]2)CCCC3)c(C)c1	-7	15	-1	-5	-38	-2	nt
CCOC(=O)C1(CC2CCCCO2)CCN(Cc2cn[nH]c2-c2cccc(F)c2)CC1 (stereo not drawn)	-8	-3	-9	-9	45*	3	15
CC1(OC(=O)c2ccc(Cl)nc2)C(=O)C=C2C=C3CCCN3C=C2C1=O (stereo not drawn)	7	7	9	14	65*	nt	44*
NNc1nnc2c3cc(F)ccc3n(Cc3ccccc3)c2n1	-4	-10	-15	11	37*	-2	14
c1ccc(CNCCC(Cc2ccccc2)c2ccco2)cc1 (stereo not drawn)	-5	4	nt	-16	48*	2	-9
O=C(/C=C/NNC(=O)c1ccc(Cl)cc1)c1ccccc1	-9	-8	-28	-1	39*	5	32
Cc1ccc(C)c(Nc2c([N+](=O)[O-])cc(C(=O)N3CC(=O)Nc4ccccc43)cc2[N+](=O)[O-])c1	-7	0	16	-6	60*	2	20
COCC(=O)N1C[C@@H](C)[C@H](OC)CN(C)C(=O)c2cc(NC(=O)c3cnccn3)ccc2OC[C@@H]1C	nt	nt	0	nt	nt	nt	nt
CCC(=O)N1C[C@H](O)COC[C@H]2O[C@H](CC(=O)N3CCCCC3)CC[C@@H]21	nt	nt	0	nt	nt	nt	nt
Cc1ccc(C(=O)NCC(=O)OCC(=O)N(CC(C)C)c2c(N)n(Cc3ccccc3)c(=O)[nH]c2=O)cc1	-1	7	-3	3	32*	nt	27
O=C(C[C@H]1CC[C@@H](NC(=O)c2ccc3c(c2)OCO3)[C@@H](CO)O1)NC1Cc2ccccc2C1	nt	nt	-6	nt	nt	nt	nt
COc1cccc(-c2ccc3c(c2)[C@@H]2[C@@H](CCN2C(=O)c2cccc(F)c2)[C@H](CO)N3)c1	nt	nt	-10	nt	nt	nt	nt
Cc1ccc(NC(=O)c2ccc(Nc3c([N+](=O)[O-])cc([N+](=O)[O-])cc3[N+](=O)[O-])cc2)cc1	1	5	85*	-14	42*	-5	19
O=C(O)C[C@H]1CC[C@H](NC(=O)CCN2CCCCC2)[C@H](CO)O1	nt	nt	4	nt	nt	nt	nt
CC1(C)[N+]([O-])=C2C(=[N+]([O-])C1(C)C)c1ccccc1/C2=N\O	-4	-6	nt	-20	48*	2	17
SMILES	SENP8 block-1	SENP7 inh	LGR2 inh	SENP6 inh	SENP8 block-2	HSP90 inh	SENP8 inh conf
CN(CCO)c1cc(Sc2nc3ccccc3s2)c2nonc2c1[N+](=O)[O-]	2	-3	-24	30	55*	3	32
O=C(COc1ccccc1)Nc1ccc(-c2nnc(-c3ccco3)o2)cc1	-16	-15	-34	2	-453	2	nt
COC(=O)CCC(=O)OC1(C)C(=O)C=C2C=C3CCCN3C=C2C1=O (stereo not drawn)	6	3	5	11	53*	nt	47*
C[C@@H]1CN([C@@H](C)CO)C(=O)c2cc(NC(=O)CCN3CCOCC3)ccc2O[C@H]1CN(C)S(=O)(=O)c1cn(C)cn1	nt	nt	5	nt	nt	nt	nt
CC1=NN(c2ccc(Cl)c(C(=O)O)c2)C(=O)C1	3	17	nt	11	70*	5	17
Cc1cc(C(=O)Nc2cccc3c2O[C@H](CN(C)S(=O)(=O)c2ccc(F)cc2)[C@H](C)CN([C@@H](C)CO)C3=O)n(C)n1	nt	nt	-11	nt	nt	nt	nt
CCCNC(=O)C[C@H]1CC[C@H]2[C@@H](COc3ccc(NC(=O)NCC)cc3C(=O)N2C)O1	nt	nt	6	nt	nt	nt	nt
CC(NC(=O)COC(=O)c1ccc([N+](=O)[O-])o1)c1ccccc1 (stereo not drawn)	11	8	-23	8	57*	nt	88*
CCN(CC)S(=O)(=O)c1ccc(N2CCOCC2)c(NC(=O)C(=O)c2c(-c3ccccc3)cc3ccccn23)c1	3	6	nt	7	75*	1	21
Cc1cc(C)c(S(=O)(=O)c2ccccc2)c(OC(=O)c2c(Cl)cc(Cl)cc2Cl)n1	1	7	nt	-2	25	2	nt
O=C(CCc1nc2ccccc2[nH]1)N1CCc2ccccc2C1	-8	-15	-8	11	45*	-5	54*
CCOc1cc(CNc2ccc(OC)cc2)cc(Br)c1OCC(=O)NC(C)(C)C	8	2	9	8	47*	-3	24
CCOC(=O)C1(C)C=C(Nc2ccc(O)cc2)C(=O)N1c1ccc(O)cc1 (stereo not drawn)	-2	13	-30	4	61*	0	16
CC(=O)N1CC2(C1)[C@H](c1ccccc1)[C@@H](CO)N2CC1CCOCC1	nt	nt	20	nt	nt	nt	nt
Cc1ccc(C(=O)NN2C(=O)C3C4c5ccccc5C(c5ccccc54)C3C2=O)cc1 (stereo not drawn)	-4	3	16	7	45*	1	17
Cc1nc(-c2coc3cc(C)c(N=O)c(O)c3/c2=N\N)cs1	3	2	21	13	14	-3	nt
O=C(CC1CC1)N1CC(=O)N2[C@H](CO)[C@@H](c3ccc(C#Cc4ccccc4)cc3)[C@H]2C1	nt	nt	6	nt	nt	nt	nt
Cc1cc(C)cc(NC(=O)Nc2ccc3c(c2)CCC3)c1	-26	21	-17	7	3	-1	nt

Bioassay records from PubChem BioAssay.
